In PubChem BioAssay (EPA / NIEHS):
Results filed as inconclusive are left out. Calls of active or inactive are those of the source. The calls were made as follows, unless noted: active = hit-call score of the fitted dose curve at least 0.9, where 1 is the maximum; inactive = score below 0.9.

How the values were obtained:
[1] = read-out: Interleukin-8 (IL8), CXCL8 (gene 3576); experiment: BSK_3C_IL8: BioMAP Diversity Plus: 3C Assay for Interleukin-8 (IL8) Biomarker Activity (AID 2283020); details: primary human endothelial cells (HUVEC); actives raise or lower the signal
In short: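 Human vascular endothelial cells (umbilical vein) in the 3C system; IL-8 level detected by ELISA at 24 h post-dose, with DMSO as baseline.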

[2] = read-out: Monokine induced gamma interferon (MIG), CXCL9 (gene 4283); experiment: BSK_3C_MIG: BioMAP Diversity Plus: 3C Assay for Monokine induced gamma interferon (MIG) Biomarker Activity (AID 2283021); details: primary human endothelial cells (HUVEC); actives raise or lower the signal;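 as to AC50: MIG protein level measured by immunoassay in the treated endothelial cultures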
In short: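 After 24 h of treatment, human umbilical vein endothelial cultures (3C system) had their MIG biomarker level determined by ELISA, with DMSO serving as negative control.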

[3] = BSK_3C_SRB: Viability Assessment in the BioMAP Diversity Plus: 3C Assay (AID 2283023); details: primary human endothelial cells (HUVEC);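 also: cells read 24 h after compound dosing; fitted both ways against DMSO so a hit may be signal rise or drop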
In short: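 HUVEC, 24 h post-dose; 10% TCA fix, 0.1% SRB stain, A560 nm. Bidirectional curve fit vs DMSO negative control.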

[4] = read-out: Matrix Metallopeptidase 1 (MMP1), MMP1 (gene 4312); experiment: BSK_BE3C_MMP1: BioMAP Diversity Plus: BE3C Assay for Matrix Metallopeptidase 1 (MMP1) Biomarker Activity (AID 2283024); details: primary human bronchial epithelial cells; actives raise or lower the signal
In short: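 Dose cells, wait 24 h, run MMP1 ELISA; cells are human bronchial epithelial primaries. Both increases and decreases relative to DMSO counted.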

[5] = BSK_3C_Vis: BioMAP Diversity Plus: 3C Assay for Morphology Visualization (AID 2283025); details: primary human endothelial cells (HUVEC);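 also: fitted both ways so gain or loss versus DMSO counts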;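 as to AC50: light microscopy image of cell morphology used as background control; cells imaged 24 h after dosing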
In short: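 Endothelial cells from human umbilical vein were treated with test chemicals for 24 h and inspected by light microscopy for changes in cell conformation.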

[6] = read-out: Pselectin, SELP (gene 6403); experiment: BSK_4H_Pselectin: BioMAP Diversity Plus: 4H Assay for Pselectin Biomarker Activity (AID 2283026); details: primary human endothelial cells (HUVEC); actives raise or lower the signal
In short: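 Human vascular endothelium from umbilical vein; P-selectin measured by ELISA at 24 h post-dose, with cytotoxicity checked by sulforhodamine B total-protein staining in parallel cultures (0.1% SRB after 10% TCA fixation, read at 560 nm).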

[7] = BSK_4H_SRB: Viability Assessment in the BioMAP Diversity Plus: 4H Assay (AID 2283027); details: primary human endothelial cells (HUVEC);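 also: cells exposed to compound for 24 h before staining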;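 as to AC50: curves fitted both ways versus DMSO so AC50 may be loss or gain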
In short: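 Human umbilical vein endothelial cells were dosed with chemical and, after 24 h, fixed with 10% TCA, stained with 0.1% sulforhodamine B, and read at 560 nm to give total protein as a cytotoxicity measure. Bidirectional fitting relative to DMSO control.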

[8] = BSK_BE3C_SRB: Viability Assessment in the BioMAP Diversity Plus: BE3C Assay (AID 2283028); details: primary human bronchial epithelial cells;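 as to AC50: fitted both ways so AC50 may mark signal gain or loss versus DMSO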
In short: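 Primary human bronchial epithelium; chemical dosing, 24 h; 10% TCA fix, 0.1% SRB stain, A560; bidirectional fit vs DMSO baseline.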

[9] = read-out: Thrombomodulin, THBD (gene 7056); experiment: BSK_3C_Thrombomodulin: BioMAP Diversity Plus: 3C Assay for Thrombomodulin Biomarker Activity (AID 2283029); details: primary human endothelial cells (HUVEC); actives raise or lower the signal
In short: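 Thrombomodulin ELISA, human primary HUVEC, 24 h post-dose; data fitted in both directions relative to DMSO.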

[10] = read-out: Urokinase-type plasminogen activator receptor (uPAR), PLAUR (gene 5329); experiment: BSK_4H_uPAR: BioMAP Diversity Plus: 4H Assay for Urokinase-type plasminogen activator receptor (uPAR) Biomarker Activity (AID 2283030); details: primary human endothelial cells (HUVEC); actives raise or lower the signal
In short: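 HUVEC, 24 h post-dose; uPAR by ELISA; bidirectional fit vs DMSO baseline.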

[11] = read-out: Vascular endothelial growth factor receptor 2 (Homo sapiens) (UniProt P35968); experiment: BSK_4H_VEGFRII: BioMAP Diversity Plus: 4H Assay for Vascular endothelial growth factor receptor 2 (VEGFR2) Biomarker Activity (AID 2283031); details: primary human endothelial cells (HUVEC); actives raise or lower the signal;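 as to AC50: cell-surface VEGFR2 protein level quantified by ELISA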
In short: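 HUVEC (human primary), 4H system; 24 h post-dose; VEGFRII by ELISA; bidirectional curve fit vs DMSO baseline; gain or loss of signal scored.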

[12] = read-out: Human Leukocyte Antigen - DR isotype (HLADR), HLA-DRA (gene 3122); experiment: BSK_BE3C_HLADR: BioMAP Diversity Plus: BE3C Assay for Human Leukocyte Antigen - DR isotype (HLADR) Biomarker Activity (AID 2283032); details: primary human bronchial epithelial cells; actives raise or lower the signal
In short: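 Signal came from an ELISA for HLA-DR in human bronchial epithelial primary cells harvested 24 h after treatment; gain- and loss-of-signal fitting used DMSO controls as reference.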

[13] = read-out: Vascular cell adhesion molecule 1 (VCAM1), VCAM1 (gene 7412); experiment: BSK_4H_VCAM1: BioMAP Diversity Plus: 4H Assay for Vascular cell adhesion molecule 1 (VCAM1) Biomarker Activity (AID 2283033); details: primary human endothelial cells (HUVEC); actives raise or lower the signal
In short: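 Endpoint derived from bidirectional fitting against DMSO controls of VCAM-1 ELISA signal in umbilical vein endothelial cells sampled at 24 h following treatment.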

[14] = read-out: Interferon-gamma inducible Protein 10 (IP10), CXCL10 (gene 3627); experiment: BSK_BE3C_IP10: BioMAP Diversity Plus: BE3C Assay for Interferon-gamma inducible Protein 10 (IP10) Biomarker Activity (AID 2283034); details: primary human bronchial epithelial cells; actives raise or lower the signal
In short: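 Using primary human bronchial epithelial cultures, the assay captures IP-10 by ELISA one day (24 h) after exposure. Parallel SRB staining of total protein flags overt cytotoxicity. Fits run bidirectionally relative to DMSO.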

[15] = read-out: Monokine induced gamma interferon (MIG), CXCL9 (gene 4283); experiment: BSK_BE3C_MIG: BioMAP Diversity Plus: BE3C Assay for Monokine induced gamma interferon (MIG) Biomarker Activity (AID 2283035); details: primary human bronchial epithelial cells; actives raise or lower the signal
In short: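 ELISA read-out of MIG in human lung bronchial epithelial primary cultures, 24 h post-dosing. Bidirectional curve fit vs DMSO baseline.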

[16] = read-out: Transforming growth factor beta 1 (TGFb1), TGFB1 (gene 7040); experiment: BSK_BE3C_TGFb1: BioMAP Diversity Plus: BE3C Assay for Transforming growth factor beta 1 (TGFb1) Biomarker Activity (AID 2283036); details: primary human bronchial epithelial cells; actives raise or lower the signal
In short: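 In this human primary bronchial epithelial system, an ELISA quantified TGF-b1 one day after dosing. Endpoint changes in either direction were fitted relative to DMSO.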

[17] = read-out: Plasminogen activator inhibitor-1 (PAI1), SERPINE1 (gene 5054); experiment: BSK_BE3C_PAI1: BioMAP Diversity Plus: BE3C Assay for Plasminogen activator inhibitor-1 (PAI1) Biomarker Activity (AID 2283037); details: primary human bronchial epithelial cells; actives raise or lower the signal
In short: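 PAI-1 biomarker levels in treated human bronchial epithelial cells are determined by ELISA at 24 h. Both increases and decreases relative to DMSO are fitted.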

[18] = read-out: urokinase plasminogen activator (uPA), PLAU (gene 5328); experiment: BSK_BE3C_uPA: BioMAP Diversity Plus: BE3C Assay for urokinase plasminogen activator (uPA) Biomarker Activity (AID 2283038); details: primary human bronchial epithelial cells; actives raise or lower the signal
In short: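 ELISA read-out of uPA in human lung primary bronchial epithelial cultures, 24 h post-dosing. Gain or loss of signal fitted bidirectionally relative to DMSO baseline; cytotoxicity checked in parallel cultures via SRB total protein stain.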

[19] = read-out: Urokinase-type plasminogen activator receptor (uPAR), PLAUR (gene 5329); experiment: BSK_BE3C_uPAR: BioMAP Diversity Plus: BE3C Assay for Urokinase-type plasminogen activator receptor (uPAR) Biomarker Activity (AID 2283039); details: primary human bronchial epithelial cells; actives raise or lower the signal
In short: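 A uPAR ELISA serves as the readout, taken 24 h after treating primary human bronchial epithelial cells. Responses in either direction are fitted against DMSO, which defines baseline activity.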

[20] = target: human Vitamin D Receptor (VDR), VDR (gene 7421) (UniProt P11473); experiment: ATG_VDR_TRANS: Attagene TRANS-FACTORIAL HepG2 Assay for human Vitamin D Receptor (VDR) (AID 2283022; active = hit-call score of the fitted dose curve at least 0.9, where 1 is the maximum)
human Vitamin D Receptor (VDR), VDR (gene 7421), sequence (P11473 whole entry, looked up, the tested form may be a part): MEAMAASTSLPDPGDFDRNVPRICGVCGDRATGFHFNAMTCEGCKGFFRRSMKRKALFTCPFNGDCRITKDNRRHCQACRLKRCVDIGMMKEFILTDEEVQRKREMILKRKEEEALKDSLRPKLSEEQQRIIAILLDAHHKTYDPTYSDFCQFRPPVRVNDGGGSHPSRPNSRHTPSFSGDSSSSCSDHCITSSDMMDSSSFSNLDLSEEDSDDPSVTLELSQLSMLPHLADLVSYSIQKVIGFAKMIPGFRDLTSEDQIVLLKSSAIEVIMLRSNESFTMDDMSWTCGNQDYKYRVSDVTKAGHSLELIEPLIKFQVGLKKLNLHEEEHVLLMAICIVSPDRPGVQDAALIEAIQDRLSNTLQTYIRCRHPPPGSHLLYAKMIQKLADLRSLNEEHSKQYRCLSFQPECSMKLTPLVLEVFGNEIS
In short: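 RT-PCR/capillary electrophoresis read-out of reporter mRNA induction in transiently transfected HepG2; 24 h dosing; chimeric NR-Gal4 (TRANS format); gain-of-signal fit against DMSO baseline.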

Measured: AC50

CCCN(CCC)c1c([N+](=O)[O-])cc(C(F)(F)F)cc1[N+](=O)[O-]
active: [3] 24.8 µM | [5] 13.7 µM | [6] 36.5 µM | [13] 28.2 µM | [14] 25.1 µM
not listed: [20]
inactive: all other assays above

CCc1ccc(C(=O)NN(C(=O)c2cc(C)cc(C)c2)C(C)(C)C)cc1
active: [3] 11.8 µM | [7] 17.7 µM | [8] 15.4 µM | [10] 24.2 µM
not listed: [20]
inactive: all other assays above

Cc1[nH]c(=O)n(C(C)(C)C)c(=O)c1Cl
not listed: [20]
inactive: all other assays above

CCOc1nc(NC)nc(NC(=O)NS(=O)(=O)c2ccccc2C(=O)OC)n1
not listed: [20]
inactive: all other assays above

C[C@H]1[C@H](c2ccc(Cl)cc2)SC(=O)N1C(=O)NC1CCCCC1
active: [1] 20 µM | [3] 12.1 µM | [4] 12.8 µM | [5] 15.2 µM | [7] 20 µM | [8] 15.7 µM | [12] 12.6 µM | [13] 7.61 µM | [17] 10.6 µM
not listed: [20]
inactive: all other assays above

CNC(=O)Oc1ccccc1OC(C)C
not listed: [20]
inactive: all other assays above

CC(C)(C)C(O)/C(=C\c1ccc(Cl)cc1Cl)n1cncn1 (configuration not stated)
inactive: [2] | [20] | [9] | [16]
active: [1] 32.2 µM | [3] 27.8 µM | [4] 33.6 µM | [5] 37.2 µM | [6] 32.1 µM | [7] 15.8 µM | [10] 27.9 µM | [11] 27.4 µM | [12] 27.5 µM | [13] 27.7 µM | [14] 31.1 µM | [15] 35.1 µM | [17] 27.6 µM | [18] 30.3 µM | [19] 20 µM

COC(=O)c1ccccc1S(=O)(=O)NC(=O)N(C)c1nc(C)nc(OC)n1
active: [6] 12.9 µM | [16] 0.148 µM
not listed: [20]
inactive: all other assays above

COc1cc(OC)nc(NC(=O)NS(=O)(=O)c2cc(NC=O)ccc2C(=O)N(C)C)n1
not listed: [20]
inactive: all other assays above

O=C(NC(=O)c1c(F)cccc1F)Nc1ccc(OC(F)(F)C(F)OC(F)(F)F)c(Cl)c1 (configuration not stated)
active: [12] 7.82 µM | [16] 0.235 µM
not listed: [20]
inactive: all other assays above

CCC(C)(NC(=O)c1cc(Cl)c(C)c(Cl)c1)C(=O)CCl (configuration not stated)
active: [2] 14.1 µM | [3] 12.2 µM | [4] 27 µM | [5] 7.99 µM | [6] 12 µM | [7] 27.3 µM | [8] 16.5 µM | [10] 26.1 µM | [11] 20 µM | [12] 13.6 µM | [13] 10.5 µM | [14] 34 µM | [15] 32.8 µM | [18] 29.7 µM | [19] 31.5 µM
inactive: [1] | [9] | [16]

COc1nn(CSP(=S)(OC)OC)c(=O)s1
not listed: [20]
inactive: all other assays above
